Data as given in PubChem BioAssay (NCATS).
Several values for one entry are separate records, joined by “and”; a condition that tells them apart may be missing. Equal entries are not always repeated. Records with an inconclusive call do not appear. Activity calls are given as the source filed them. The call rests on the fitted dose curve; in most records, active means well fitted cell-killing curve with a large enough effect; inconclusive means small, poorly fitted or top-dose-only effect; inactive means no such curve, though single readings can be large or run the other way. Peptide text beside a SMILES is read from it.

Test: qHTS of pediatric cancer cell lines to identify multiple opportunities for drug repurposing: Primary screen for SJ-GBM2 cells (AID 1347091)
Details: SJ-GBM2 viability, CellTiter-Glo luminescence, 48 h; series mostly up to 46 µM; activity change, negative = cytotoxic: at the top concentration
From the text: Drug repurposing or repositioning has been offered as a strategy for drug development in oncology programs. This approach has special potential for childhood cancers and other rare or orphan diseases, where the expected return on new drug development has been a disincentive to pharmaceuticals.
In this project we exploit the poly-pharmacology of drugs to discover new indications via phenotypic screening of a panel of 19 well-characterized cell lines derived from solid tumors seen in children and adolescents. The goal is to identify approved drugs with previously unrecognized anticancer properties that has the potential to reveal new mechanisms and biological processes involved in carcinogenesis or drug resistance. We employed a titration-based paradigm (quantitative high-throughput screening or qHTS), where all compounds were tested at multiple concentrations for their effect on cell viability. Concentration-response curves (CRCs) were derived directly from the primary screen, and both potency and efficacy values were used to identify compounds with robust bioactivity profiles. We screened the NIH Chemical Genomics Center (NCGC) Pharmaceutical Collection (NPC) and Mechanism Interrogation Plate (MIPE) small molecule collections of approved and investigational compounds against these cell lines; and measured metabolically active cells after 48 hours of compound treatment as a proxy for cell viability.
Assay Submitter: Nathalia J. Martinez, National Center for Advancing Translational Sciences, National Institutes of Health, Rockville, MD, USA; email: natalia.martinez@nih.gov
[1] Shen, M et al. Quantitative high-throughput phenotypic screening of pediatric cancer cell lines identifies multiple opportunities for drug repurposing. Oncotarget 2017 Dec 19;9(4):4758-4772. PMID 29435139.
The cells were obtained from University of North Carolina (UNC), Pediatric Preclinical Testing Program (PPT), and Coriell Institute (CI).
qHTS cell viability assay:
Cells were assayed in growth media at a density of 500-1,000 cells/well. Five microliters of cells were dispensed into 1,536-well, white, solid-bottom, TC-treated plates (Greiner Bio One) using a multidrop dispenser and incubated at 37 degrees C, 5% CO2, under a humidified atmosphere for 5 hours. Twenty-three nanoliters of compounds and controls (neutral control DMSO or positive control bortezomib at final concentration of 2.3 µM) were subsequently transferred by Kalypsys pintool. For primary screens, the MIPE collection was tested at 11-point dilutions (final concentrations range from 0.78 nM to 46 µM) and the NPC collection at 8-point dilutions (final concentrations range from 0.59 nM to 46 µM). Compounds tested in follow-up screens were assayed at 11-point dilutions. Cells were incubated for 48 hours, followed by addition of 3 uL of CellTiter-Glo (Promega). After a 15 min incubation at room temperature, samples were analyzed for luminescence intensity using a ViewLux High-throughput CCD imager equipped with clear filters.
Potency means the concentration at half of the fitted maximal effect.

Structure (SMILES) | activity change, negative = cytotoxic | Potency
CNC[C@H](O)c1ccc(O)c(O)c1 | 9.55% [at 16.1 µM] (inactive) | 
CC(=O)Nc1ccc(O)cc1 | 12.5% (inactive) | 
Cc1cccc(C#Cc2ccccc2)n1 | -9.53% (inactive) | 
CCc1nc(N)nc(N)c1-c1ccc(Cl)cc1 |  | 2.66 µM (active) and 4.18 µM (active)
Nc1nc(N)c(N=O)c(OCC2CCCCC2)n1 |  | 9.35 µM (active)
O=P(O)(O)C(O)(Cn1ccnc1)P(=O)(O)O | 12.8% [at 16.1 µM] (inactive) | 
C[C@]12CCC(=O)C=C1CC[C@@H]1[C@H]2[C@@H](O)C[C@@]2(C)[C@H]1CC[C@]2(O)C(=O)CO | 10.6% (inactive) | 
O=C1CCc2ccc(OCCCCN3CCN(c4cccc(Cl)c4Cl)CC3)cc2N1 |  | 18.8 µM (active)
NC(=NCc1ccccc1)NC(=O)c1nc(Cl)c(N)nc1N | 26.4% (inactive) | 
CCOC(=O)C1=C[C@@H](OC(CC)CC)[C@H](NC(C)=O)[C@@H](N)C1 | 11.4% (inactive) | 
CC(C)Oc1ccc2c(=O)c(-c3ccccc3)coc2c1 |  | inactive
Clc1ccc2c(N3CCN(CCCN4CCN(c5ccnc6cc(Cl)ccc56)CC4)CC3)ccnc2c1 | 18.7% [at 16.1 µM] (inactive) | 
CCOC(=O)C1=C(O)C(=O)N(Cc2ccccc2)C1 | 1.44% (inactive) | 
COc1cc2nc(N3CCN(C(=O)C4CCCO4)CC3)nc(N)c2cc1OC (stereo not given) |  | inactive
CC1=C(C(=O)O)N2C(=O)[C@@H](NC(=O)[C@H](N)C3=CCC=CC3)[C@H]2SC1 |  | inactive
COC(=O)[C@H](Cc1ccccc1)NC(=O)[C@@H](N)CC(=O)O (H-Asp-Phe-OMe) |  | inactive
CC(C)c1ccc2c(c1)c(SC(C)(C)C)c(CC(C)(C)C(=O)O)n2Cc1ccc(Cl)cc1 |  | 20.9 µM (active)
Cc1cc(=O)oc2cc(O)ccc12 |  | inactive
CCOc1cc(CC(=O)N[C@@H](CC(C)C)c2ccccc2N2CCCCC2)ccc1C(=O)O | -6.76% (inactive) | 
Cc1c(C(=O)NN2CCCCC2)nn(-c2ccc(Cl)cc2Cl)c1-c1ccc(Cl)cc1 |  | 13.2 µM (active)

Structure (SMILES) | activity change, negative = cytotoxic | Potency
COCCCOc1ccnc(CS(=O)c2nc3ccccc3[nH]2)c1C (stereo not given) |  | inactive
CC(=O)NC[C@H]1CN(c2ccc(N3CCOCC3)c(F)c2)C(=O)O1 | 77.2% (inactive) | 
CCCCC(CC)COC(=O)C(C#N)=C(c1ccccc1)c1ccccc1 (stereo not given) |  | inactive
O=C(CS(=O)Cc1ccco1)NCC=CCOc1cc(CN2CCCCC2)ccn1 (stereo not given) | 22.8% (inactive) | 
O=C1c2ccccc2-c2n[nH]c3cccc1c23 | -15.9% (inactive) | 
Nc1ccn([C@@H]2O[C@H](CO)[C@@H](O)C2O)c(=O)n1 (stereo not given in full) | 17.6% (inactive) | 
COc1cc(OC)c(C(=O)CCCN2CCCC2)c(OC)c1 |  | inactive
COc1cc2c(cc1OC)C1CC(=O)C(CC(C)C)CN1CC2 (stereo not given) | 26.9% (inactive) | 
CC(C)[C@H](N)C(=O)OCCOCn1cnc2c(=O)[nH]c(N)nc21 | 7.8% (inactive) | 
Nc1cc(C(Cl)=C(Cl)Cl)c(S(N)(=O)=O)cc1S(N)(=O)=O |  | inactive
Nc1ccc(S(N)(=O)=O)cc1 |  | inactive
Cc1cc2cc3c(C)cc(=O)oc3c(C)c2o1 |  | inactive
O=C(NOCC1CC1)c1ccc(F)c(F)c1Nc1ccc(I)cc1Cl |  | 9.35 µM (active)
O=C1c2c(O)cc(O)cc2OC(c2ccc(O)c(O)c2)C1O (stereo not given) | 14.6% (inactive) | 
CCCc1cc(=O)[nH]c(=S)[nH]1 |  | inactive
CCCCCCCCCCCCCCCCCCCCCCO | 8.89% (inactive) | 
O=C(O)c1cc(=O)c2c(OCC(O)COc3cccc4oc(C(=O)O)cc(=O)c34)cccc2o1 |  | inactive
Cc1cc(O)c2c(c1)C(=O)c1cc(O)cc(O)c1C2=O | -22.6% (inactive) | 
c1cnc2cc3c(cc2n1)C1CNCC3C1 | 26.2% (inactive) | 
CC1(C)C(=O)N(CCN2CCC(C(=O)c3ccc(F)cc3)CC2)c2ccccc21 | 30.6% (inactive) | 
